PubChem BioAssay (NCATS)
“And” between values parts separate entries of the source, which are not always exact repeats. Equal entries are not always repeated. Records with an inconclusive call do not appear. Entries that show only a call come without a potency. A structure can be active in one record and inactive in another. A number with no mark means an inactive call. The source made the active and inactive calls. Calls come from the whole dose curve; as a rule, active = well fitted inhibition curve with a large enough effect; inconclusive = small, poorly fitted or top-dose-only effect; inactive = flat fitted curve, though single readings scatter.

Tests used:
PC49 = assay: qHTS profiling for inhibitors of Plasmodium falciparum proliferation (AID 504749); conditions: P. falciparum in erythrocytes, SYBR Green DNA, 72 h; series mostly up to 28.7 µM
Procedure, shortened: (§1)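 Infected RBCs, 0.3% parasitemia/2.5% Hct final; cpd 72 h, 37 C, 5% CO2; lysis buffer with saponin/triton/SYBR Green I, o/n RT dark; FI 485/535; norm. to artemisinin (0.29 uM) and DMSO.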

TAB165 = assay: as above; conditions: P. falciparum in erythrocytes, SYBR Green DNA, 72 h; series mostly up to 28.7 µM
Procedure, shortened: as §1

W2 = assay: as above; conditions: P. falciparum in erythrocytes, SYBR Green DNA, 72 h; series mostly up to 28.7 µM
Procedure, shortened: as §1

CRL-7250 = normal cell line; assay: Cytotoxic Profiling of Annotated Libraries Using Quantitative High-Throughput Screening (AID 1296008); conditions: Five cell lines viability, CellTiter-Glo ATP luminescence, 48-72 h; max response: hits give low values
Procedure, shortened: (§2)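 Cytotoxicity was measured as CellTiter-Glo ATP luminescence, read after 10 min at room temperature. Compound treatment of the cells lasted 48 or 72 hr at 37 degrees Celsius in a qHTS format.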

KB-3-1 = assay: as above; conditions: Five cell lines viability, CellTiter-Glo ATP luminescence, 48-72 h; max response: hits give low values
Procedure, shortened: as §2

NIH3T3 [1] = assay: as above; conditions: Five cell lines viability, CellTiter-Glo ATP luminescence, 48-72 h; max response: hits give low values
Procedure, shortened: as §2

HACAT [2] = assay: qHTS assay to identify novel small-molecules to repurpose for Merkel cell carcinoma treatment (AID 1296009); conditions: MCC and control cell lines, CellTiter-Glo viability, 72 h; at 44.8 µM (top of the series) unless noted
Procedure, shortened: (§3)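 72 hr, 37 degree celsius; NPC 8-pt / MIPE 11-pt dose response; compound pinned in DMSO; CellTiter-Glo, 10 min RT, luminescence; normalized to no-cell and DMSO controls.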

MCC-13 = assay: as above; conditions: MCC and control cell lines, CellTiter-Glo viability, 72 h; series mostly up to 46 µM
Procedure, shortened: as §3

MCC-26 = assay: as above; conditions: MCC and control cell lines, CellTiter-Glo viability, 72 h; series mostly up to 46 µM
Procedure, shortened: as §3

MKL-1 = assay: as above; conditions: MCC and control cell lines, CellTiter-Glo viability, 72 h; series mostly up to 46 µM
Procedure, shortened: as §3

MKL-2 = assay: as above; conditions: MCC and control cell lines, CellTiter-Glo viability, 72 h; series mostly up to 46 µM
Procedure, shortened: as §3

UISO = assay: as above; conditions: MCC and control cell lines, CellTiter-Glo viability, 72 h; series mostly up to 46 µM
Procedure, shortened: as §3

HEK293 = assay: Cytotoxic Profiling of Annotated Libraries Using Quantitative High-Throughput Screening (AID 1296008); conditions: Five cell lines viability, CellTiter-Glo ATP luminescence, 48-72 h; max response: hits give low values
Procedure, shortened: as §2

HaCat [3] = assay: as above; conditions: Five cell lines viability, CellTiter-Glo ATP luminescence, 48-72 h; max response: hits give low values
Procedure, shortened: as §2

NIH3T3 [4] = assay: qHTS assay to identify novel small-molecules to repurpose for Merkel cell carcinoma treatment (AID 1296009); conditions: MCC and control cell lines, CellTiter-Glo viability, 72 h; at 44.8 µM (top of the series) unless noted
Procedure, shortened: as §3

PC26 = assay: qHTS profiling for inhibitors of Plasmodium falciparum proliferation (AID 504749); conditions: P. falciparum in erythrocytes, SYBR Green DNA, 72 h; series mostly up to 28.7 µM
Procedure, shortened: as §1

TAB109 = assay: as above; conditions: P. falciparum in erythrocytes, SYBR Green DNA, 72 h; series mostly up to 28.7 µM
Procedure, shortened: as §1

TAB113 = assay: as above; conditions: P. falciparum in erythrocytes, SYBR Green DNA, 72 h; series mostly up to 28.7 µM
Procedure, shortened: as §1
Note: nearly all actives have a fitted effect of over 60% in size.
Potency is the fitted concentration of half-maximal effect.

Cc1ccccc1C(OCCN(C)C)c1ccccc1 (stereo not drawn) was tested. Which Potency (PC49) did it give?
The Potency was “inactive”.

What about the Potency (TAB165) of the same compound?
The Potency was 7940 nM (active).

And the Potency (W2)?
Its Potency is 4260 nM (active).

And the outcome (CRL-7250)?
Its outcome is “inactive”.

And the max response (KB-3-1)?
The max response was 4.24% and -3.9%.

What about the outcome (KB-3-1) of the same compound?
Its outcome is “inactive”.

And the max response (NIH3T3 [1])?
Its max response is -2.58% and 4.52%.

What about the outcome (HACAT [2]) of the same compound?
Its outcome is “inactive”.

What about the Potency (MCC-13) of the same compound?
The Potency was “inactive”.

What about the Potency (MCC-26) of the same compound?
The Potency was “inactive”.

And the Potency (MKL-1)?
The Potency was “inactive”.

What about the Potency (MKL-2) of the same compound?
Its Potency is “inactive”.

What about the Potency (UISO) of the same compound?
Its Potency is “inactive”.

With Cn1cnc2c(F)c(Nc3ccc(Br)cc3Cl)c(C(=O)NOCCO)cc21 as the compound, how does the Potency (HEK293) read?
The Potency was 1320 nM (active).

And the max response (HEK293)?
Its max response is -14.9%.

What about the Potency (HaCat [3]) of the same compound?
The Potency was 1480 nM (active).

And the Potency (KB-3-1)?
Its Potency is 9350 nM (active).

What about the max response (KB-3-1) of the same compound?
Its max response is -17.4% and -1.76%.

And the Potency (NIH3T3 [1])?
Its Potency is 4180 nM (active).

What about the Potency (MCC-26) of the same compound?
Its Potency is “inactive”.

What about the Potency (MKL-1) of the same compound?
Its Potency is “inactive”.

What about the Potency (MKL-2) of the same compound?
Its Potency is “inactive”.

What about the Potency (UISO) of the same compound?
The Potency was “inactive”.

Which results are given for COc1cc(Oc2ccnc3cc(OC)c(OC)cc23)ccc1NC(=O)NC(C)c1nccs1 (stereo not drawn)?
max response (CRL-7250): -3.15% and -18.6%; outcome (HaCat [3]): inactive; outcome (NIH3T3 [1]): inactive; outcome (HACAT [2]): inactive; Potency (MCC-13): inactive; Potency (MCC-26): inactive; Potency (MKL-1): inactive; Potency (MKL-2): inactive; outcome (NIH3T3 [4]): inactive

What does the source list for Cn1c(=O)c(F)c(Nc2ccc(I)cc2F)c2c(=O)n(C[C@@H](O)CO)cnc21?
Potency (CRL-7250): 935 nM (active); Potency (HaCat [3]): 833 nM (active); max response (KB-3-1): -4.57%; Potency (MCC-26): inactive; Potency (MKL-1): inactive; Potency (UISO): inactive

What does the source list for O=S(=O)(N=Cc1c(O)ccc2ccccc12)c1cccs1?
max response (CRL-7250): -0.432%; max response (HaCat [3]): -24.1%; max response (KB-3-1): 0.0321%; outcome (NIH3T3 [1]): inactive; Potency (MCC-13): inactive; Potency (MCC-26): inactive; Potency (MKL-1): inactive; Potency (MKL-2): inactive; outcome (NIH3T3 [4]): inactive

Which outcome (CRL-7250) does the source give for COc1c(Cl)cc2c([nH]c3cnccc32)c1NC(=O)c1cccnc1C here?
Its outcome is “inactive”.

What about the max response (KB-3-1) of the same compound?
The max response was 9.41%.

What about the outcome (KB-3-1) of the same compound?
Its outcome is “inactive”.

What about the max response (NIH3T3 [1]) of the same compound?
Its max response is -6% and -16.3%.

And the outcome (HACAT [2])?
Its outcome is “inactive”.

What about the Potency (MCC-13) of the same compound?
The Potency was “inactive”.

And the Potency (MCC-26)?
Its Potency is “inactive”.

And the Potency (MKL-1)?
The Potency was “inactive”.

What about the Potency (MKL-2) of the same compound?
The Potency was “inactive”.

And the Potency (UISO)?
Its Potency is “inactive”.

What does the source list for Nc1nc2ccc(OC(F)(F)F)cc2s1?
Potency (PC26): inactive; Potency (PC49): inactive; Potency (TAB109): inactive; Potency (TAB113): inactive; Potency (TAB165): inactive; Potency (W2): inactive; outcome (CRL-7250): inactive; max response (HaCat [3]): -58.3%; outcome (HaCat [3]): inactive; max response (KB-3-1): -6.76%; max response (NIH3T3 [1]): -3.98%; outcome (HACAT [2]): inactive; Potency (MCC-13): inactive; Potency (MCC-26): inactive; Potency (MKL-1): inactive; Potency (MKL-2): inactive; Potency (UISO): inactive

For Oc1cccc(-c2nc(N3CCOCC3)c3oc4ncccc4c3n2)c1, which Potency (CRL-7250) is on record?
The Potency was 76.2 nM (active).

And the Potency (HEK293)?
Its Potency is 171 nM (active).

And the Potency (NIH3T3 [1])?
The Potency was 762 nM (active).

COc1nc(-c2ccc3c(c2)OCO3)n(-c2ccc(NC(=O)CSc3ccccc3)cc2)n1 was tested. Which max response (CRL-7250) did it give?
Its max response is -34%.

And the max response (KB-3-1)?
The max response was -3.01% and -18.6%.

And the max response (NIH3T3 [1])?
Its max response is -26.7%.

And the outcome (HACAT [2])?
The outcome was “inactive”.

What about the Potency (MCC-13) of the same compound?
The Potency was “inactive”.

And the Potency (MCC-26)?
Its Potency is “inactive”.

And the Potency (MKL-1)?
Its Potency is “inactive”.

And the Potency (MKL-2)?
Its Potency is “inactive”.

And the Potency (UISO)?
The Potency was “inactive”.

How did the max response (CRL-7250) turn out when CCOC(=O)N[C@@H]1CC[C@@H]2[C@@H](C1)C[C@H]1C(=O)O[C@H](C)[C@H]1[C@@H]2C=Cc1ccc(-c2cccc(F)c2)cn1 was run?
Its max response is -6.96%.

What about the max response (NIH3T3 [1]) of the same compound?
The max response was -8.03%.

And the Potency (MCC-13)?
Its Potency is “inactive”.

And the Potency (MCC-26)?
Its Potency is “inactive”.

And the Potency (MKL-1)?
The Potency was “inactive”.

What about the Potency (MKL-2) of the same compound?
The Potency was 20900 nM (active).

And the Potency (UISO)?
Its Potency is “inactive”.
